The results in this text go back to PubChem BioAssay (NCI).

About 83,000 compounds went through this panel and 20% of them were active in at least one assay; those are over-represented in the sample as a whole.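 Note: values are percent growth. 100 is the growth of untreated cells, values between 100 and 0 indicate rising inhibition; between -100 and 0 indicates cell death.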 Values without a mark were called inactive. Activity calls are given as the source filed them. Rule for the calls: active = growth percent below 10; inactive = the rest.

For one experiment, the system named is MDA-MB-231 breast. The experiment in a line: NCI-60 one-dose screen, 48 h (100 = growth as untreated, 0 = no growth, -100 = all killed). Particulars: 10 µM unless noted.
In the case of `CC1=CCC(OC(=O)C(C)(O)CCC(O)(C(=O)OC2(C)C=CC(O)(C(C)C)CC2)C(C)C)(C(C)C)CC1` (configuration not stated), the growth is 100%.
For the compound `CCCCCCNC(=O)Nc1ccc2cc3ccc(NC(=O)NCCCCCC)cc3nc2c1`, the growth was -23.6% (active).
The same measure, in the same setting: for `C[C@H]1[C@H](C)CC[C@]2(C(=O)NCC#CCN3CCN(C)CC3)CC[C@]3(C)C(=CC[C@@H]4[C@@]5(C)Cc6c([nH]c7ccccc67)C(C)(C)[C@@H]5CC[C@]43C)[C@H]12` the value was 63.8%; for `O=C(/C=C(/C=C/c1coc2ccccc12)OB(F)F)/C=C/c1coc2ccccc12`, 101%.

For a further experiment, the system named is RXF 393 renal. The description is as above. Conditions: 10 µM unless noted.
In the case of `Cc1cccc(NC(=O)Nc2ccc(-c3ccc4c(c3)NC(=O)/C4=C\c3ccc[nH]3)cc2)c1`, the growth is 102%.
Turning to `Cc1cc2nc3c4cc(C=O)ccc4n(CCN(C)C)c3nc2cc1C`, the growth is 19.4%.
Still for that read-out and setting: then `c1ccc2c(-c3nccs3)c[nH]c2c1`, with 95%; and `COc1cc(NC(C)CCCNC(=O)CCC(=O)NCCCNCCCCCCCCCCNCCCNC(=O)CCC(=O)NCCCC(C)Nc2cc(OC)cc3cccnc23)c2ncccc2c1` (configuration not stated), with 88.1% [8 µM]; and `O=C1c2ccc3c4c(ccc(c24)C(=O)N1CCCNCc1ccccc1)C(=O)N(CCCNCc1ccccc1)C3=O`, with -88.8% (active).
As for `COc1ccc(CNCCN2C(=O)c3ccc4c5c(ccc(c35)C2=O)C(=O)N(CCNCc2ccc(OC)c(OC)c2OC)C4=O)c(OC)c1OC`, the growth is -32.3% (active).
On the same count and under the same terms, for `CCN(CC)c1ccc(C(=O)c2ccccc2)cc1` the value was 111%.
On the same count and under the same terms, then `COc1cc2c(c(O)c1Cl)C(=O)c1c(O)cc(C[C@H](C)O)cc1[C@H]2[C@H]1c2cc(C[C@H](C)O)cc(O)c2C(=O)c2c1cc(OC)c(Cl)c2O`, with 10.4%.
On the same count and under the same terms, then `Nc1c(C(=O)Nc2cccc3cnccc23)sc2nc3c(cc12)C(=O)CCC3`, with 92.2%; and `O=C(CCN1CCCC1)Nc1ccc2c(Nc3ccc(F)cc3)c3ccccc3nc2c1`, with 7.89% (active); and `COc1cc2c(cc1OC)C(=O)/C(=C/c1cc(C)c(O)c(C)c1)S2`, with -6.02% (active).
For the compound `CCCCCN1C=C/C(=C\C(=O)N(C)c2ccc(Oc3ccccc3)cc2)c2ccccc21`, the growth is 85.8%.
The same measure, in the same setting: for `C/C(=N\Nc1cc(C)nc2ccc(Br)cc12)c1ccc([N+](=O)[O-])cc1` the value was 68.6%.
Same read-out and setting: for `N/C(=N\C(N)=N\c1nc2ccccc2s1)c1ccnc(Br)c1` the value was 15.7%.
The same measure, in the same setting: then `COc1cc(/C=N/NC(=O)c2cnn3c2NC(c2ccccc2)C3)ccc1Oc1ccccc1` (configuration not stated), with 29.3%.
As for `COc1cc(-c2n/c(=C\c3c(O)[nH]c4ccc(Cl)cc34)cc3c2=Nc2ccccc2-3)ccc1F`, the growth is -78.7% (active).
The same measure, in the same setting: then `c1ccc2c(-c3c[nH]c4ccccc34)c3c(cc2c1)[nH]c1ccccc13`, with 33.5%; and `C=C(C)[C@@H]1CC[C@]2(CN)CC[C@]3(C)[C@H](CC[C@@H]4[C@@]5(C)CCCNC(C)(C)[C@@H]5CC[C@]43C)[C@@H]12`, with -87.4% (active).
On the same count and under the same terms, for `CCOC(=O)/C(C#N)=C1/NNC(=Nc2cccnc2)S1` the value was 110%; for `O=C1c2ccc3c4c(ccc(c24)C(=O)N1CCCNCc1ccccc1Cl)C(=O)N(CCCNCc1ccccc1Cl)C3=O`, -94.2% (active); for `CCN(CC)c1ccc(/C=N/NC(=O)CSc2nc3ccccc3c(=O)n2Cc2ccc(S(N)(=O)=O)cc2)c(O)c1`, 42.6%.
Consider `COc1cc(/C=C/c2cc(O)c(C(C)=O)c(O)c2)cc2c1O[C@]1(C)CC[C@@H](O)C(C)(C)[C@H]1C2`, for which the growth was -19.4% (active).
Take `O=C(CCN1CCCC1)Nc1ccc2c(NCCCc3ccccc3)c3ccccc3nc2c1`: the growth was 5.65% (active).
On the same count and under the same terms, then `CCSCC1CC(O)(c2ccccc2)CC(c2ccc(F)cc2)O1` (configuration not stated), with -5.44% (active).
For `N/C(=N\C(N)=N\c1nc2ccccc2s1)c1cnccn1`, the growth was -43% (active).
Same read-out and setting: then `C#CCNC(=O)[C@]1(C)CC[C@]2(C)CC[C@@H]3C(=CC[C@H]4[C@@]3(C)CC[C@H]3C(C)(C)C(=O)CC[C@]43C)[C@@H]2C1`, with 116%.
As for `CCc1ccc(CNc2ccc(N3CCOCC3)c(C(=O)O)c2)cc1`, the growth is 121%.
With `COc1ccc(/C=N/NC(=O)c2cnn3c2NC(c2ccccc2)C3)cc1OC` (configuration not stated), the growth is 78.2%.
Still for that read-out and setting: for `N#CC1=C(/N=C/c2ccccc2)Oc2c(ccc3ccccc23)C1c1ccc([N+](=O)[O-])cc1` (configuration not stated) the value was 98.2%; for `O=C(Cc1ccccc1)NNc1nc(Cl)nc(N2CCN(C(c3ccccc3)c3ccccc3)CC2)n1`, 85.8%; for `COC(=O)C1=C(C(=O)ON)[C@@H]2C=C[C@@]1([C@@H](Cc1ccccc1)Nc1ccccc1)O2`, 91.1%.
Same read-out and setting: then `CCCOC(=O)N[C@H]1CCc2c(Cl)c(OC)c(OC)c(OC)c2-c2ccc(SC)c(=O)cc21`, with 24.3%; and `CCN(CC)CCCC(C)Nc1cc(O)cc2cccnc12` (configuration not stated), with 105%.
On the same count and under the same terms, for `O=C1c2ccc3c4c(ccc(c24)C(=O)N1CCCNCc1ccccc1F)C(=O)N(CCCNCc1ccccc1F)C3=O` the value was -87.9% (active).
For the compound `CC1=CCC(OC(=O)C(C)(O)CCC(O)(C(=O)OC2(C)C=CC(O)(C(C)C)CC2)C(C)C)(C(C)C)CC1` (configuration not stated), the growth was 98.5%.
Still for that read-out and setting: then `CCCCCCNC(=O)Nc1ccc2cc3ccc(NC(=O)NCCCCCC)cc3nc2c1`, with -47.7% (active); and `C[C@H]1[C@H](C)CC[C@]2(C(=O)NCC#CCN3CCN(C)CC3)CC[C@]3(C)C(=CC[C@@H]4[C@@]5(C)Cc6c([nH]c7ccccc67)C(C)(C)[C@@H]5CC[C@]43C)[C@H]12`, with 84.9%.
On the same count and under the same terms, then `O=C(/C=C(/C=C/c1coc2ccccc12)OB(F)F)/C=C/c1coc2ccccc12`, with 109%.
